According to PubChem BioAssay AID1159580 (chemical genetic matrix, 2015):
The whole screen tested about 5,500 compounds, of which about 2,000 (36%) were called active. Not shown: some 18% with an inconclusive outcome. No stated cut-off is given here; in the data, active means normalized growth mostly below about 0.91 (no sharp cut-off); inconclusive means no clear call, values can overlap the other calls; inactive means mostly above about 0.92. The list shows a part of the results.

Assay: chemical genetic growth profiling, strain panel (AID 1159580);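 further: tested at 20 µM; growth read once vehicle control cultures reached saturation at 30 °C; 1 = growth at the plate median or of vehicle wells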
Conditions: S. cerevisiae deletion strains, growth OD
[1] = locus YDL101C, strain DUN1, stronger effect = lower value
[2] = locus YHR030C, strain SLT2, stronger effect = lower value

Measured: normalized growth

O=C(CSc1nnnn1-c1ccccc1)c1ccccc1
active: locus YDR477W, strain SNF1, stronger effect = lower value 0.663 | locus YFR019W, strain FAB1, stronger effect = lower value 0.752 | locus YGR040W, strain KSS1, stronger effect = lower value 0.655 | locus YGR052W, strain FMP48, stronger effect = lower value 0.587 | locus YGR092W, strain DBF2, stronger effect = lower value 0.431 | [2] 0.397 | locus YHR079C, strain IRE1, stronger effect = lower value 0.437 | locus YJL095W, strain BCK1, stronger effect = lower value 0.415 | locus YJL157C, strain FAR1, stronger effect = lower value 0.664 | locus YJR066W, strain TOR1 (second series), stronger effect = lower value 0.182 | locus YKL048C, strain ELM1, stronger effect = lower value 0.799 | locus YKL067W, strain YNK1, stronger effect = lower value 0.662 | locus YKL101W, strain HSL1, stronger effect = lower value 0.641 | locus YKL203C, strain TOR2, stronger effect = lower value 0.573 | locus YLR113W, strain HOG1, stronger effect = lower value 0.618 | locus YLR133W, strain CKI1, stronger effect = lower value 0.6 | locus YML070W, strain DAK1, stronger effect = lower value 0.608 | locus YMR205C, strain PFK2 (second series), stronger effect = lower value 0.696 | locus YNL020C, strain ARK1, stronger effect = lower value 0.61 | locus YNL183C, strain NPR1, stronger effect = lower value 0.505 | locus YNL307C, strain MCK1 (second series), stronger effect = lower value 0.259 | locus YOL136C, strain PFK27, stronger effect = lower value 0.529 | locus YOR119C, strain RIO1, stronger effect = lower value 0.61 | locus YOR231W, strain MKK1, stronger effect = lower value 0.448 | locus YPL031C, strain PHO85, stronger effect = lower value 0.571 | locus YPL153C, strain RAD53, stronger effect = lower value 0.538 | locus YPL204W, strain HRR25, stronger effect = lower value 0.524 | locus YPL256C, strain CLN2, stronger effect = lower value 0.758
inactive: locus YAR019C, strain CDC15, stronger effect = lower value 0.96 | locus YBL105C, strain PKC1, stronger effect = lower value 0.958 | locus YBR135W, strain CKS1, stronger effect = lower value 0.958 | locus YBR136W, strain MEC1, stronger effect = lower value 0.955 | locus YBR160W, strain CDC28, stronger effect = lower value 0.957 | locus YDL017W, strain CDC7, stronger effect = lower value 0.962 | locus YDL028C, strain MPS1, stronger effect = lower value 0.949 | [1] 0.983 | locus YDL108W, strain KIN28, stronger effect = lower value 0.947 | locus YDL132W, strain cdc53, stronger effect = lower value 0.954 | locus YDL214C, strain PRR2, stronger effect = lower value 0.734 | locus YDR052C, strain DBF4, stronger effect = lower value 0.966 | locus YDR054C, strain cdc34, stronger effect = lower value 0.908 | locus YDR226W, strain ADK1, stronger effect = lower value 0.959 | locus YER123W, strain YCK3, stronger effect = lower value 0.677 | locus YER133W, strain GLC7, stronger effect = lower value 0.775 | locus YFL009W, strain cdc4, stronger effect = lower value 0.949 | locus YFL029C, strain CAK1, stronger effect = lower value 0.949 | locus YFR003C, strain YPI1, stronger effect = lower value 0.96 | locus YFR028C, strain CDC14, stronger effect = lower value 0.959 | locus YHR082C, strain KSP1, stronger effect = lower value 0.698 | locus YHR205W, strain SCH9, stronger effect = lower value 0.661 | locus YIL147C, strain SLN1, stronger effect = lower value 0.948 | locus YJL128C, strain PBS2, stronger effect = lower value 0.948 | locus YJR016C, strain ILV3, stronger effect = lower value 0.965 | locus YJR066W, strain TOR1, stronger effect = lower value 0.486 | locus YKL193C, strain SDS22, stronger effect = lower value 0.952 | locus YLR403W, strain SFP1, stronger effect = lower value 0.663 | locus YMR001C, strain CDC5, stronger effect = lower value 0.95 | locus YMR277W, strain FCP1, stronger effect = lower value 0.946 | locus YNL006W, strain LST8, stronger effect = lower value 0.951 | locus YNL161W, strain CBK1, stronger effect = lower value 0.965 | locus YNL207W, strain RIO2, stronger effect = lower value 0.93 | locus YNL222W, strain SSU72, stronger effect = lower value 0.968 | locus YOL078W, strain AVO1, stronger effect = lower value 0.941 | locus YOR061W, strain CKA2, stronger effect = lower value 0.708 | locus YOR329C, strain SCD5, stronger effect = lower value 0.959 | locus YPL209C, strain IPL1, stronger effect = lower value 0.964 | locus YPR025C, strain CCL1, stronger effect = lower value 0.961 | locus YPR106W, strain ISR1, stronger effect = lower value 0.972 | locus YPR111W, strain DBF20, stronger effect = lower value 0.964 | strain NNK1, stronger effect = lower value 0.973 | strain TSCII, stronger effect = lower value 0.948

CSc1nnnn1-c1c(C)cccc1C
inactive: locus YAL013W, strain DEP1, stronger effect = lower value 0.998 | locus YBR229C, strain ROT2, stronger effect = lower value 0.973 | locus YCL061C, strain MRC1, stronger effect = lower value 0.996 | [1] 1.02 | locus YDR150W, strain NUM1, stronger effect = lower value 1.02 | locus YEL061C, strain CIN8, stronger effect = lower value 0.972 | locus YGR078C, strain PAC10, stronger effect = lower value 0.982 | locus YGR229C, strain SMI1, stronger effect = lower value 0.966 | [2] 0.96 | locus YHR087W, strain rtc3, stronger effect = lower value 0.988 | locus YJL187C, strain SWE1, stronger effect = lower value 0.979 | locus YJR043C, strain POL32, stronger effect = lower value 0.982 | locus YJR075W, strain HOC1, stronger effect = lower value 0.998 | locus YKL190W, strain CNB1, stronger effect = lower value 0.962 | locus YLR039C, strain RIC1, stronger effect = lower value 0.969 | locus YLR058C, strain SHM2 (second series), stronger effect = lower value 0.972 | locus YLR085C, strain ARP6, stronger effect = lower value 0.999 | locus YLR262C, strain YPT6, stronger effect = lower value 0.936 | locus YML094W, strain GIM5, stronger effect = lower value 1.08 | locus YMR219W, strain ESC1, stronger effect = lower value 0.983 | locus YMR263W, strain SAP30, stronger effect = lower value 1 | locus YNL153C, strain GIM3, stronger effect = lower value 0.998 | locus YNL298W, strain CLA4 (second series), stronger effect = lower value 0.984 | locus YNL322C, strain KRE1, stronger effect = lower value 0.984 | locus YNR030W, strain Alg12, stronger effect = lower value 1 | locus YOL006C, strain TOP1, stronger effect = lower value 0.944 | locus YPL055C, strain LGE1, stronger effect = lower value 1.01 | locus YPL241C, strain CIN2, stronger effect = lower value 0.936 | locus YPR135W, strain CTF4, stronger effect = lower value 1.01
